Only some compounds are listed: those with a hit (about 7.6% of all), similar ones and a draw of the others.
p53 reactivator – qHTS assay for re-activators of p53 using a Luc reporter; H1299 p53-A138V BP100-luciferase reporter, luminescence, 24 h; Potency, µM (series often up to 92.2 µM), inactives show at the top dose activity change, positive = activation, usual class: activators; 320,000 compounds, 0.063% hits; AID 504706, 2011; also: potency is read from the fitted curve at half-maximal effect; % of control where 0% means no effect; nearly all actives have a fitted effect of over 45% in size
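H1299 (p53-null), stable ts p53-A138V + BP100-Luc; 1000 cells/well, Opti-MEM/10% FBS; cpd 4 pt, 1:5; 24 h, 37 deg C, 5% CO2; detection reagent 10 min RT; luminescence.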
ELG1 repair inh – qHTS screen for small molecules that inhibit ELG1-dependent DNA repair in human embryonic kidney (HEK293T) cells expressing luciferase-tagged ELG1; HEK293T ELG1-luciferase reporter, luminescence, 16 h; DNA damage induced by 5-fluorouridine; Potency, µM (top dose mostly 46.1 µM), inactives show at the highest dose activity change, negative = inhibition, usual class: inhibitors; 330,000 compounds, 2.3% hits; also: potency is read from the fitted curve at half-maximal effect; % is scaled to controls: 0 for no effect and ±100 for the full control effect; nearly all actives have a fitted effect of over 55% in size
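Overnight (16 hr) co-exposure of 2,000 cells/well to 5-fluorouridine and compound at 37 °C preceded detection. Luciferase was quantified via ONE-Glo luminescence; loss of signal denotes inhibition.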
VP16 counter – VP16 counterscreen qHTS for inhibitors of ROR gamma transcriptional activity; 310,000 compounds, 3.5% hits; Potency, µM (titrated, usually from 53.6 µM), inactives show at the top dose activity, negative = inhibition, usual class: inhibitors; Drosophila S2 Gal4-VP16 UAS-luciferase, luminescence, 20 h; AID 2546, 2010;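 also: Gal4-VP16 expression switched on by copper sulfate through the metallothionein promoter; potency is read from the fitted curve at half-maximal effect; % is scaled to controls: 0 for no effect and ±100 for the full control effect; nearly all actives have a fitted effect of over 50% in size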
Giardia killer – Small Molecules that selectively kill Giardia lamblia: qHTS; 340,000 compounds, 0.15% hits; activity change, % at 7.66 µM, hits read low; Giardia lamblia trophozoite viability; in the data active = activity change below about -80%; inconclusive = between about -30% and that limit;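 also: parasites exposed to compound for two days anaerobically before the ATP read; % is scaled to controls: 0 for no effect and ±100 for the full control effect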
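Killing of trophozoites was scored by loss of ATP luminescence after a 48 hrs anaerobic exposure to compounds at 37 deg C, using 100 cells per well.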
RORg inh – qHTS for inhibitors of ROR gamma transcriptional activity | Nuclear receptor ROR-gamma (Mus musculus), P51450 | Drosophila S2 Gal4-RORgamma UAS-luciferase reporter, 20 h | Potency, µM (doses to about 53.6 µM), without a hit: at the highest dose activity change, negative = inhibition, actives largely listed as inhibitors | 310,000 compounds, 5.4% hits; also: potency is read from the fitted curve at half-maximal effect; % is scaled to controls: 0 for no effect and ±100 for the full control effect; nearly all actives have a fitted effect of over 60% in size
Target sequence (P51450 whole entry, looked up, the tested form may be a part): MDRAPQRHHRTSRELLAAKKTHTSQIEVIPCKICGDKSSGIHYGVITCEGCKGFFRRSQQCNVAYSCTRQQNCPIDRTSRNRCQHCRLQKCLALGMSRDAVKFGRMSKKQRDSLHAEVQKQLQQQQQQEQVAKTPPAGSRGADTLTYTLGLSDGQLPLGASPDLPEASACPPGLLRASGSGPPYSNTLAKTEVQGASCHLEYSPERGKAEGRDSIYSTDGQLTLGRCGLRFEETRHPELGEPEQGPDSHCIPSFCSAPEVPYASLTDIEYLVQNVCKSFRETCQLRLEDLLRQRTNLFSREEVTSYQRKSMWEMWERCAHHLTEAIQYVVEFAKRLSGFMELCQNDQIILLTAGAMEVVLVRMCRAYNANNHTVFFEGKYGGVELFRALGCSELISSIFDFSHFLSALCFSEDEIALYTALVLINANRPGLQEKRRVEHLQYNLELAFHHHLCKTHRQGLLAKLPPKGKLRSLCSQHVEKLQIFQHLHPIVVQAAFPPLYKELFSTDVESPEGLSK
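Stable Schneider cell line, Gal4 DNA-binding domain fused to ROR gamma, UAS-luciferase. Cmpd 1 hr RT → CuSO4 700 uM final → 20 hr RT → luciferase reagent 10 min → luminescence.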
BRCA1 expr up – qHTS Assay to Identify Small Molecule Activators of BRCA1 Expression. MCF7-BRCA1-FFLuc reporter, luminescence, 48 h; response scale: scaled: vehicle 0%, 10 µM genistein 100%. Potency, µM (series often up to 46.1 µM), for the others: at the top dose activation, hits mostly activators. 380,000 compounds, 1.1% hits. AID 624202, 2012; also: potency is read from the fitted curve at half-maximal effect; nearly all actives have a fitted effect of over 80% in size
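Quantitative HTS in MCF7 cells stably reporting BRCA1 expression via firefly luciferase. Compound treatment lasts 48 h at 37 °C in phenol-red free MEM. Activation is expressed relative to genistein at 10 microM and DMSO.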
Starred values were filed as active, the others as inactive; ? = inconclusive; . = not tested or not shown. Unless noted, calls follow the shape of the dose curve; as a rule, active = well fitted curve in the direction sought with a large enough effect; inconclusive = small, poorly fitted or top-dose-only effect, or another doubt; inactive = no such curve, though single readings can be large; an effect the other way counts as inactive or inconclusive.

SMILES	p53 reactivator	ELG1 repair inh	VP16 counter	Giardia killer	RORg inh	BRCA1 expr up
CC(C)(C)OC(=O)NCCCC[C@H](NC(=O)c1nc[nH]c1C(=O)N1CCc2ccccc2C1)C(=O)OC(C)(C)C	-5%	8.2µM*	-17%	5	?	-32%
Cc1ncoc1C(=O)Nc1ncc([N+](=O)[O-])s1	?	?	?	-87*	?	-10%
Nc1nc(=S)c2ncn(C3CCCCC3)c2[nH]1	.	.	.	-11	.	7%
Cc1ccc(/C=N/NC(=O)CNC(=O)COc2ccccc2)cc1	8%	1%	2%	-11	10%	4%
CCOC(=O)C1(Cc2ccccc2C)CCCN(C(=O)c2ccc3nccnc3c2)C1 (configuration not stated)	-12%	23µM*	7%	-17	21%	12%
C[C@H](CO)N1C[C@H](C)[C@@H](CN(C)S(C)(=O)=O)Oc2ccc(NC(=O)Cn3cnnn3)cc2C1=O	-7%	2%	.	10	.	18%
CCn1nc(NC(=O)COC)c2cc3cccc(C)c3nc21	-3%	-18%	-12%	15	15%	4%
Cc1cccnc1NC(=S)Nc1ccc(F)cc1F	8%	?	?	-1	6.3µM*	?
CC(=O)Nc1ccc(S(=O)(=O)N(C)S(=O)(=O)c2ccc(F)cc2)cc1	-2%	?	2%	7	1%	-27%
Cc1c(Cl)cccc1N/C(SCC(=O)N1CCCCCC1)=C(/C#N)c1nc2ccccc2s1	-22%	?	-23%	-5	8.9µM*	-89%
COc1ccc(OC)c(C2SCCN2S(C)(=O)=O)c1 (configuration not stated)	0%	9%	3%	9	11µM*	12%
CN(C)/[N+]([O-])=N/Oc1ccc([N+](=O)[O-])cc1[N+](=O)[O-]	.	.	.	.	.	-36%
COc1cc(-c2nc(-c3cccc(C)c3)no2)cc(OC)c1OC	7%	18µM*	-12%	11	37%	22%
COC(=O)COc1ccc(/C=N/NC(=O)CN(c2ccccc2OC)S(=O)(=O)c2ccccc2)cc1	-16%	22%	1%	-11	1%	-69%
O=C(COC(=O)c1ccc2ncsc2c1)NCc1ccc(F)cc1	?	?	.	-7	.	23%
CC1=NN(C(C#N)c2ccc(F)cc2)C(c2ccccc2)C1 (configuration not stated)	-22%	7%	0%	24	?	0%
O=C(NCC1CCN(c2ccc(S(=O)(=O)N3CCOCC3)cc2)CC1)Nc1ccccc1	14%	15µM*	-12%	-11	13%	-18%
Cc1nc([N+](=O)[O-])cn1Cc1cccc2ccccc12	?	-19%	3%	-28	-4%	-6%
Cc1ccccc1C(=O)NC(=S)Nc1ccccc1[N+](=O)[O-]	27%	?	?	-3	6.3µM*	-15%
O=C(N/N=C/c1cn(Cc2cccc(F)c2)c2ccccc12)c1cc(O)cc(O)c1	-10%	2%	-6%	10	-4%	6%
CCOC(=O)c1[nH]c2ccc(OC)cc2c1NC(=O)CN1CCc2ccccc2C1	-8%	16µM*	2%	35	17%	-83%
O=C(O)c1ccc2c(=O)n3c(nc2c1)/C(=C/c1ccc(Cl)cc1Cl)CC3	9%	-8%	-6%	2	34%	-32%
O=C(C[C@@H]1C/C=C\C[C@@H](NC(=O)OCC2c3ccccc3-c3ccccc32)C(=O)OCCNC1=O)N[C@@H](CO)Cc1ccccc1	6%	-18%	.	-5	.	0%
Cc1cccc(NC(=O)CCS(=O)(=O)c2cccc3nonc23)c1C	1%	15%	-10%	-23	-4%	-8%
CCN(CC(=O)NCc1cccs1)c1ccc(S(=O)(=O)N2CCOCC2)cn1	30%	2%	-1%	-9	12%	-1%
SMILES	p53 reactivator	ELG1 repair inh	VP16 counter	Giardia killer	RORg inh	BRCA1 expr up
COc1ccc(-n2cnnc2SCC(=O)c2ccc(S(=O)(=O)N3CCOCC3)cc2)cc1	1%	-2%	20µM*	0	?	0%
Cc1cccc(-n2nnnc2SCC(=O)NCC2(N3CCOCC3)CCCCC2)c1C	-5%	?	.	8	.	-21%
CCN(CC)c1ccc(/C=C(/C#N)c2nc3ccc(C)cc3[nH]2)c(OC(C)C)c1	5%	?	-3%	8	-26%	-42%
O=C(NC(=S)Nc1ccccn1)c1ccc(-c2ccccc2)cc1	?	?	4µM*	-90*	3.2µM*	?
C=CCn1c(COc2ccc(CC)cc2)nnc1SC/C(O)=C(\C#N)c1nc2ccccc2[nH]1	?	?	?	?	11µM*	-45%
CS(=O)(=O)c1cnc2c(-c3ccc(F)cc3)cnn2c1N	?	?	-25%	-11	11µM*	?
COc1ccc(-c2nn(-c3ccccc3)cc2C(=O)Nc2cccc(S(=O)(=O)NC3=NCCC3)c2)cc1	-1%	23µM*	.	-5	.	-6%
CC1CCCC(NC(=O)CN(C)S(=O)(=O)c2cccc3cccnc23)C1C (configuration not stated)	0%	?	3%	5	-30%	3%
O=C1CCC(C(=O)Nc2ccc([N+](=O)[O-])cc2)N1 (configuration not stated)	2%	7%	.	12	.	-8%
CN(Cc1ccccc1)C(=O)c1ccc(NC(=O)Cc2ccc(NC(=O)C3CCCN(C(=O)C4CCC4)C3)cc2)cc1 (configuration not stated)	.	.	.	-28	.	-7%
COc1ccccc1CNc1ccnc(-c2ccccc2CN(C)C)n1	.	.	-2%	.	-2%	.
CCOc1cc2[nH]c(=S)n(Cc3ccc(C)o3)c(=O)c2cc1OCC	10%	-9%	11µM*	-14	7.1µM*	-22%
COc1ccccc1N/C=C(\C#N)c1nc2ccccc2[nH]1	8%	?	-14%	-4	?	-41%
